The record followed here is PubChem BioAssay (NCI).

SMILES strings stand for the structures. The panel holds about 83,000 compounds, 20% with a hit somewhere; the sample as a whole holds those more often.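 96-well plates, one dose, 48 hours. Percent growth reported; active if below 10.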 Unmarked numbers belong to inactive results. Activity calls are given as the source filed them.

The assay has as its system MDA-MB-468 breast. Put plainly: NCI-60 one-dose screen, 48 h (100 = growth as untreated, 0 = no growth, -100 = all killed). As to conditions: 10 µM unless noted.
For the molecule `CC(C)(C)Nc1nc2c(OCCc3ccccc3)cccn2c1-c1cccc(F)c1`, the growth is -30.8% (active). With `COc1ccc2cc(-c3ccc(-c4ccc(C(=N)N)s4)s3)ccc2c1` the figure was -51.7% (active). On to `CCOC(=O)C1=C(N)Oc2cc(OC)ccc2C1c1ccc(F)c(F)c1` (stereo not given), for which the growth is -37.8% (active).

Turning to `CNC(=O)c1cc(Oc2ccc3c(c2)sc2nc(-c4ccc(Cl)cc4)cn23)ccn1`, the growth was 77.3%. Take `O=C(Nc1cccc(C2=NCCN2)c1)c1cccc(C(=O)Nc2cccc(C3=NCCN3)c2)c1`: the growth is 90.8%. With `C=CCn1c(SCC(=O)c2ccc(Br)cc2)nnc1-c1c[nH]c2ccccc12` the figure was 86.9%; with `CN1CCN(Cc2ccc(/C=N/Nc3ccnc4cc(Cl)ccc34)cc2)CC1`, 77.1%.

On to `Clc1ccc2c(NC3CCC(NC4CCCCC4)CC3)ccnc2c1` (stereo not given), for which the growth was -7.22% (active).

In the case of `COc1ccc(C2=NN(c3ccc(S(N)(=O)=O)cc3)C(c3ccc(Cl)cc3)C2)c(O)c1` (stereo not given), the growth is 61.7%. With `CCc1nnc(NC(=O)c2cc(-c3ccc(Cl)cc3Cl)oc2C)s1` the figure was 94%; with `CCCCCCCCCCCCCCCC[N+]1(C)CCCC1c1cccnc1` (stereo not given), -15.8% (active).

With `COc1ccc(-c2cc(-c3ccc(Cl)cc3)c(C#N)c(=O)n2CCCCCC(=O)Nc2ccccc2N)cc1`, the growth is 53.1%. With `CCN(CC)c1ccc(/C=N/NC(=O)c2ccc(S(N)(=O)=O)cc2)c(O)c1` the figure was -0.911% (active). `Brc1ccccc1Cn1c(-c2cncs2)nc2ccccc21`: the growth is 61.8%. The same measure for `O=C1CCC(C(=O)NCCNCCNC(=O)C2CCC(=O)N2)N1` (stereo not given): 89.7%; for `Nc1nc(Cl)c2c(C(F)(F)F)cn(CC3CCNCC3)c2n1`: 26.8%. With `CCOC(=O)C1CCNC(=O)C1=O` (stereo not given) the figure was 99.5%. Regarding `CC(=O)Nc1nc(C(=O)N2N=C(C)/C(=C/c3cccs3)C2=O)cs1`, the growth was 103%. With `Nc1ccccc1SC1CC(=O)N(c2ccc(Cl)c(Cl)c2)C1=O` (stereo not given) the figure was 80.4%; with `C[C@@H](Nc1c(C#N)cnc2ccc(-c3cnc(N)nc3)cc12)c1ccccc1`, -8.47% (active). The same measure for `CCOc1cc(F)c([N+](=O)[O-])cc1[N+](=O)[O-]`: -35.2% (active).

Regarding `Cc1cc(Br)c2nsnc2c1[N+](=O)[O-]`, the growth is -24.6% (active). As for `CCCCCOc1ccc(/C=N/Nc2cc(C)nc3ccc(Cl)cc23)cc1`, the growth was -29% (active). For `C=CC(=O)N[C@H](/C=C/C(=O)OCC)Cc1ccc(-c2cc(Cl)cc(Cl)c2)cc1`, the growth is 88%. In the case of `COC1=C(OC)C(=O)C(SC/C=C(\C)CCCC(C)CCCC(C)CCCC(C)C)=CC1=O` (stereo not given), the growth was 42.6%.

As for `Cc1cc(C(N)=O)cc(C)c1C(=O)OCCCl`, the growth is 115%. For the molecule `C#C[C@]1(O)CC[C@H]2[C@@H]3CC=C4c5sc(Nc6ccc(Cl)cn6)nc5CC[C@]4(C)[C@H]3CC[C@@]21C`, the growth is 68.4%. With `N#Cc1c2ncccc2c2nnc3cc(Cl)c(Cl)cc3n12` the figure was 21.7%; with `N=c1c(S(=O)(=O)c2ccccc2)cc2c(=O)n3ccccc3nc2n1CC1CCCO1` (stereo not given), 121%; with `N#CC1=C(N)OC2=C(C(=O)CCC2)C1c1ccco1` (stereo not given), 115%. As for `COc1ccc(Sc2ccc3[nH]c(=O)nc(N)c3c2)cc1`, the growth is 92.7%. In the case of `COc1ccc(/C=C(\C#N)n2nnc3c(F)cccc32)cc1`, the growth was -7.36% (active). The same measure for `CCOC(=O)c1ccc(N2C(=O)C(Cl)(c3ccccc3)C2c2ccco2)cc1` (stereo not given): 65.9%. The same measure for `O=c1[nH]c2ccc(Cl)cc2c2ccccc12`: 68.1%; for `O=C(O)c1cn(C2CC2)c2cc(N3CCN(C(=O)N/N=C/c4ccccc4)CC3)c(F)cc2c1=O`: 83.7%. `COc1cc(/C=C\c2cc(/C=C\c3ccc(O)c(OC)c3)n(C(=O)CNc3ccccc3OC)n2)ccc1O`: the growth was 95.8%.

`N#CC1=C(N)Oc2c(sc3c(Br)cccc23)C1c1ccc([N+](=O)[O-])cc1` (stereo not given): the growth is 42.2%. Turning to `CNC(=O)c1ccccc1Nc1nc(Nc2cc(OC)c(OC)c(OC)c2)ncc1Br`, the growth is -46.6% (active). With `O=C1/C(=C/c2cccc([N+](=O)[O-])c2)COc2ccc(O)c(O)c21` the figure was -47.8% (active). With `Clc1ccc2c(N3CCN(c4ccnc(NC5CCCCC5)n4)CC3)ccnc2c1` the figure was 29.4%.
